Only some compounds are listed: those with a hit (about 12% of all), similar ones and a draw of the others.
USP30 inh = inhibitors of human USP30 deubiquitinase; 5.3% of 47,000 active; inhibition, % at 25 µM; purified USP30, Ub-rhodamine cleavage fluorescence; AID 1645860, 2021
USP17 block = inhibitors of human USP17 deubiquitinase; inhibition, % at 50 µM; 6.5% of 47,000 active; purified USP17, Ub-rhodamine cleavage fluorescence, 3 h
USP8 block = inhibitors of human USP8 deubiquitinase; Ubiquitin carboxyl-terminal hydrolase 8 (Homo sapiens), P40818; purified USP8, Ub-rhodamine cleavage fluorescence, 30 min; inhibition, % at 20 µM; 4.2% of 47,000 active; AID 1645853, 2021
* marks the source's active call; other numbers are inactive results. Rule as the data show it: active = inhibition above about 30%; inactive = the rest.

O=C(NCc1ccc(F)cc1)c1cccc(COc2ccc3ccccc3c2)c1 was read as USP30 inh 11, USP17 block 8 and USP8 block 8.
`Cc1cnc(C(=O)N2CCCC(c3ncc(Cc4ccc(F)cc4)o3)C2)cn1` (stereo unspecified) gave USP30 inh 31*, USP17 block 6 and USP8 block 17.
`Cc1cc(C(=O)C(=O)Nc2nnc(-c3cccnc3)s2)c(C)n1-c1ccccc1F` gave USP30 inh -342, USP17 block -28 and USP8 block 37*.
Screening Cc1cc(NC(=O)Cn2cnc3c(oc4ccccc43)c2=O)no1 returned USP17 block 72* and USP8 block 1.
For O=S(=O)(Nc1ccc2[nH]ncc2c1)c1ccc2c(c1)CCC2 the results were USP30 inh -6, USP17 block 7 and USP8 block 11.
COC(=O)c1ccc(COC(=O)c2cc(C)nc3ccccc23)cc1 was read as USP30 inh -10, USP17 block -2 and USP8 block -1.
Clc1ccc(-c2cnco2)cn1 was read as USP30 inh -1, USP17 block 0 and USP8 block 2.
For Cn1cccc1C(=O)NC[C@@H]1OC[C@H]2CN(Cc3ccco3)CC[C@H]21 the results were USP30 inh -18, USP17 block -18 and USP8 block -62.
For CCn1c(=O)c(CCC(=O)NCc2ccc(OC)cc2)c(C)c2c(C)nn(-c3ccccc3C)c21 the results were USP30 inh 77*, USP17 block 70* and USP8 block 2.
Screening O=C(/C=C/c1ccc(OCc2ccccc2)cc1)N1CCN(Cc2ccccc2)CC1 returned USP30 inh 10, USP17 block 0 and USP8 block -9.
Screening Cc1cc(-c2ccc(S(=O)(=O)NCCc3ccccc3)s2)on1 returned USP30 inh 35*, USP17 block 29 and USP8 block 20.
`O=C(CCc1ccccc1)N1CCC[C@H]1Cn1nnc(-c2cccnc2)n1` gave USP30 inh 27, USP17 block 7 and USP8 block 10.
For O=C(NCC1CCCO1)c1cc(=O)[nH]c2ccccc12 (stereo unspecified) the results were USP30 inh 15, USP17 block -1 and USP8 block 3.
For O=C(Cc1nnc(-c2ccc3ncccc3c2)o1)NCc1ccccc1 the results were USP30 inh -5, USP17 block 0 and USP8 block -7.
CCc1nccn1Cc1noc(-c2ccc3c(c2)OCO3)n1 was read as USP30 inh 25, USP17 block 18 and USP8 block 18.
`Cc1ccc([N+](=O)[O-])cc1NC(=O)CCN1C(=O)c2ccccc2S1(=O)=O` gave USP30 inh 49*, USP17 block 31* and USP8 block -7.
For O=C(Oc1ccc(Cl)c2ccccc12)c1ccc(N2CCCC2=O)cc1 the results were USP30 inh 26, USP17 block 12 and USP8 block 16.
Screening O=C(Nc1ccc(F)cc1)c1noc2c1CCc1sccc1-2 returned USP30 inh 3, USP17 block 36* and USP8 block -1.
O=C(NCC(c1ccsc1)N1CCOCC1)c1ccc(Cl)cc1 (stereo unspecified) was read as USP30 inh -4, USP17 block -3 and USP8 block 3.
`COc1c2n(c3ccccc13)[C@@]1(O)C(=O)N(C)C(=O)[C@@]1(O)c1c-2n(C)c2ccc(Cl)cc12` gave USP30 inh -64, USP17 block 59* and USP8 block -17.
Screening c1ccc(-c2cc(-c3nnc4c5ccccc5cnn34)[nH]n2)cc1 returned USP30 inh 7, USP17 block 47* and USP8 block 1.
`O=c1[nH]c(C2CCN(S(=O)(=O)c3ccc(S(=O)(=O)NC4CCCCC4)cc3)CC2)nc2c1nnn2Cc1ccc(F)cc1` gave USP30 inh 40*, USP17 block 47* and USP8 block 36*.
COc1cccc(C(=O)N2CCN(c3nc(C)cc(N4CCN(C)CC4)n3)CC2)c1OC was read as USP30 inh 8, USP17 block 10 and USP8 block 8.
COc1ccc(CNC(=O)CN2C(=O)C3CCCC3=Nc3ccccc32)cc1 (stereo unspecified) was read as USP30 inh 33*, USP17 block 22 and USP8 block 83*.
Screening CC1Cc2ccccc2N1S(=O)(=O)c1cccc(C(=O)OCC(=O)Nc2ccc3c(c2)OCO3)c1 (stereo unspecified) returned USP30 inh -57, USP17 block -3 and USP8 block 37*.
`COCCNC(=O)CCCn1c(=O)c2cc(OC)c(OC)cc2n(CC(=O)c2ccc(Cl)cc2)c1=O` gave USP30 inh 15 and USP8 block 7.
`O=C(O)c1ccccc1C(=O)Nc1ccc(SC(C(=O)Nc2cccc(Cl)c2Cl)c2ccccc2)cc1` (stereo unspecified) gave USP30 inh -83, USP17 block -6 and USP8 block -33.
Screening Cc1cc(C)nc(SCCn2c(N3CCC(Cc4ccccc4)CC3)nc3c2c(=O)n(C)c(=O)n3C)n1 returned USP30 inh 56*, USP17 block 41* and USP8 block 6.
CC(C)=CCc1cccc2c(C3=C(O)C(=O)C(c4c[nH]c5c(CC=C(C)C)cccc45)=C(O)C3=O)c[nH]c12 was read as USP30 inh 43*, USP17 block 72* and USP8 block 4.
For c1ncc(-c2ccc(-c3noc([C@@H]4CCCN4CC4CCCCC4)n3)cn2)cn1 the results were USP30 inh 14, USP17 block -1 and USP8 block -2.
`COc1ccc(NC(=O)N(Cc2ccc(F)cc2)Cc2cc3cc4c(cc3[nH]c2=O)OCCO4)cc1` gave USP30 inh -6, USP17 block -6 and USP8 block -51.
O=C(CSc1nc2ccccc2[nH]1)Nc1ccc2c(c1)OCCO2 was read as USP30 inh -66, USP17 block 0 and USP8 block 3.
Screening Nc1nc(C2CCCN(C(=O)CCC3CCCC3)C2)cc2ccnn12 (stereo unspecified) returned USP30 inh -25, USP17 block -12 and USP8 block -32.
`CCOC(=O)c1cnc2c(cnn2C)c1NCc1cccc(C(F)(F)F)c1` gave USP30 inh 41*, USP17 block 15 and USP8 block 37*.
Screening COc1ccc(CCNC(=O)c2ccc(Cn3c(=O)c4ccccc4n(CC(=O)Nc4cc(C)[nH]n4)c3=O)cc2)cc1OC returned USP30 inh 65*, USP17 block 66* and USP8 block 1.
Screening COc1ccc(CCCNc2ncc(-c3cc(C)no3)c(-c3ccco3)n2)cc1OC returned USP30 inh -109, USP17 block 22 and USP8 block -2.
O=C(c1c(F)cccc1F)N1CCC(c2nc3c(nnn3Cc3ccc(F)cc3)c(=O)[nH]2)CC1 was read as USP30 inh 3, USP17 block -6 and USP8 block 5.
O=C(COC(=O)c1ccccc1NC(=O)c1ccc(Oc2ccccc2)cc1)c1ccc2c(c1)OCO2 was read as USP30 inh -3, USP17 block -3 and USP8 block -1.
Screening CC(=O)Nc1cccc(NC(=O)CSc2ccc(-c3ccc4c(c3)OCO4)nn2)c1 returned USP30 inh 33*, USP17 block 30 and USP8 block 33*.
For COc1cc(OC)cc(C(=O)N2CCC(N3CCN(Cc4ccccc4)C3=O)CC2)c1 the results were USP30 inh 0, USP17 block -12 and USP8 block -17.
Screening COc1cccc(C(=O)N2CCC3(CC2)NC(=O)c2ccccc2N3C)c1 returned USP30 inh 8, USP17 block 9 and USP8 block -3.

High-throughput results (PubChem BioAssay)
